Test results taken from ChEMBL document CHEMBL4513216, “Probing the Open Global Health Chemical Diversity Library for Multistage-Active Starting Points for Next-Generation Antimalarials” (ACS Infect Dis, 2020).
Among all 69,000 compounds or so, about 8,600 (12%) showed an effect of 50% or more. This excerpt belongs to a sample that is enriched for strong results.

Test system: Plasmodium berghei
Assay: Screen against P. berghei liver stage (PbLuc), transformed with Luciferase, at 10uM
Type: functional, HepG2
Conditions: tested at 10 uM

Structure (SMILES)	INHIBITION
CC(=O)N[C@@H]1CN(Cc2ccco2)C[C@H]1c1ccc(C)o1	32.8%
Cc1n[nH]c2c1C(c1cnn(C)c1)SCC(=O)N2 (stereo unspecified)	-2.37%
Cc1ccc(N2C[C@H](C)[C@]3(CCN(c4cccnc4)C3=O)C2)nn1	38.5%
Nc1cc(-c2nccnc2N2CCCC2)c2cc[nH]c2n1	58.3%
CC(C)N(C)CC(=O)N(C)C(c1cccc(F)c1)c1ccccn1 (stereo unspecified)	-55.4%
O=C(c1cnccn1)N1CCCC(Cc2cccc3ncccc23)C1 (stereo unspecified)	70.8%
O=c1[nH]c2c(c(=O)n1C1CCCCC1)CCC2Nc1ccccc1 (stereo unspecified)	-22.9%
Cn1ncc2c1CCCN(C(=O)C1CC1)C2	24.69%
O=C(Cc1csc(Cc2ccccn2)n1)NCCCN1CCCC1=O	17.5%
Cc1ccc(C(=O)N(Cc2cccc(F)c2)C2CC2)c(=O)[nH]1	-30.7%
Cc1cccc(CN2C(=O)C[C@@H]3[C@@H]2CCN3Cc2ccsc2)n1	46.9%
O=C(NCc1ccc2c(c1)OCO2)[C@@H]1C=CCN1c1ncccn1	-0.232%
Cc1ccc(CN2CC[C@H]3[C@H]2CCN3S(=O)(=O)C2CC2)s1	13.7%
COc1ccc([C@@H]2CN(Cc3cccnc3N)C[C@H]2N(C)C)cc1	30.3%
CN(C)S(=O)(=O)N1CC[C@]2(C[C@@H](Oc3cccnc3)CO2)C1	21.8%
C[C@@H]1CN(CCCOc2ccc(F)cc2)CC[C@@]1(O)C1CCOCC1	7.24%

Structure (SMILES)	INHIBITION
COc1nn(C)c2c1CCCN(S(=O)(=O)c1cccc(F)c1)C2	-31.3%
CN1CCC(NCC(O)c2cccc(OCc3ccccc3)c2)CC1 (stereo unspecified)	14.9%
CC1(C)CN(Cc2cc(C3CCCCC3)no2)CC[C@]1(C)O	47.7%
O=C(c1ccccc1F)N1CC[C@@H]2CN(c3ncccn3)CCO[C@@H]2C1	69.5%
O=c1[nH]cccc1-c1nccc(C2(c3ccccc3Cl)CCNCC2)n1	33%
Cc1nnc(N2CC[C@H]3C[C@H](C(=O)N(C)C)O[C@@H]3C2)s1	88.2%
Cc1ccc(N2Cc3cnn(C)c3C(COCC3CC3)C2)nn1 (stereo unspecified)	24.6%
CSc1ncccc1C(=O)Nc1ccc(Cn2ccccc2=O)cc1	9.16%
COc1cc(C(=O)N2CC3(CCNCC3)c3cc(Cl)ccc32)ccn1	-17.1%
CCc1cnc(NCC2OCCc3ccccc32)nc1 (stereo unspecified)	44.3%
CN(C)Cc1cc(=O)n2c(n1)CN(Cc1ccco1)CCC2	26.5%
Cc1nn(C)c2c(=O)n(C(C)C)c(NCCc3ccccc3)nc12	87.2%
CCc1cc(C(=O)N2CC[C@@H](c3ccc4c(c3)OCO4)[C@H](O)C2)ccn1	26.5%
Cc1cccc(C2(NC(=O)CCN3C(=O)CCC3=O)CCCC2)c1	28.7%
Cc1ccc(NC(=O)c2cccc(OCc3nnnn3C)c2)nc1	-1.57%
